High-throughput results: PubChem, National Center for Advancing Translational Sciences (NCATS)
Pf Dd2 growth: inhibitors of Plasmodium falciparum Dd2 growth. P. falciparum Dd2 growth, SYBR Green, 72 h. Potency, µM (series often up to 28.9 µM), for the others: at the top dose activity, negative = inhibition, actives largely listed as inhibitors. 4.3% of 120,000 active; active = well fitted inhibition curve with a large enough effect;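 note: plate controls were DMSO vehicle for no effect and reference drug for full effect; nearly all actives have a fitted effect of over 65% in size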
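Readout: SYBR Green fluorescence, 485 nm excitation, 535 nm emission, after ~16 h lysis at 37C. Before that, Dd2-infected red cells (2.5% hematocrit) grew 72 h with compound, 29 uM top final concentration.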
* hit, by the source's call; i = inactive; ! = a repeat was not active; [ ] = another dose, or the depositor's remark. This excerpt belongs to a sample that is enriched for hits. Potency is the fitted concentration of half-maximal effect.

SMILES	Pf Dd2 growth
CCN1C(=O)c2ccccc2S(=O)c2ccc(C(=O)NCc3ccccc3OC)cc21 (centres undefined)	-20.1%
COc1ccccc1N1CCN(C(=O)c2cc3ccc4ccc(C)[nH]c4c3n2)CC1	12.6µM*
Cc1ccccc1Oc1ncccc1CNCc1cccc(O)c1	12.6µM*
COc1ccc(-c2noc([C@@H]3C[C@@H](O)CN3Cc3ccc(F)cc3)n2)cc1	i
CC(=O)NCCC(=O)N1Cc2ccccc2CC2(CCN(Cc3cccnc3)C2)C1 (centres undefined)	8.8%
COc1cccc(N2C(=O)NC(=NC3CCCCC3)C23CCN(C(=O)c2ccccc2)C3)c1 (centres undefined)	-27.8%
CC1CCCCN1CCCNC(=O)Cn1ncc2c3ccccc3n(C)c2c1=O (centres undefined)	i
N#Cc1cccc(CN2CCC(c3nc4ccc(F)cc4c(=O)[nH]3)CC2)c1	1.9%
CC(C)NC(=O)N1CCNc2cnc(Nc3cccc(F)c3)nc2C1	-7.1%[44.1 µM]
Cc1nn(-c2ccc(C(F)(F)F)cc2)c(C)c1[C@@H]1C=C[C@@H](NC(=O)C2CCCCC2)C1	i
FC1(F)C[C@@H](c2nnc(C3CC3)o2)N(C2CCOCC2)C1	7.9%
COCCN1CC(CNC(=O)c2cc(Cl)c(C)c(Cl)c2)CC1=O (centres undefined)	-12.1%
CCOc1ccccc1N1CC(c2nc3ccccc3n2CCCCOc2cc(C)ccc2C)CC1=O (centres undefined)	-11.8%
CCOc1ccc(NC(=O)c2nnn3c2COC(c2ccc(Cl)cc2)C3)cc1 (centres undefined)	10.8%
O=C1CC(c2c(Cl)cccc2Cl)c2c(ccc3ccccc23)N1 (centres undefined)	i
O=C(c1ccc2c(c1)N(Cc1cccc(F)c1)C(=O)c1ccccc1S2)N1CCCC1	i
O=C(c1ccccc1)N1Cc2[nH]cnc2C[C@H]1c1nc(-c2ccncc2)no1	11.2µM*
O=C(Nc1ccc(O)c(-c2nc3ccccc3o2)c1)c1sc2ccccc2c1Cl	0.4%
CCn1c2ccccc2c2nnc(SCC(=O)Nc3ccccc3OC)nc21	12.2%
COCCOc1ccc2c(n1)CCN(C(=O)CCc1ccccc1)C2	i
Cc1cc(C)c(CNC(=O)c2cc(-c3ccc(CN(C)C)cc3)cc3ncn(C)c23)c(=O)[nH]1	-17.9%
Cc1ccc2oc(=O)c3cnn(CC(=O)Nc4cccc(C(F)(F)F)c4)c3c2c1	1.12µM*
O=C(NC1CCN(c2cc(-c3ccc(Cl)cc3)[nH]n2)C1)c1ccc(Br)o1 (centres undefined)	12.6µM*
CCC(=O)N(CCC(c1ccccc1)c1ccc2c(c1)OCO2)Cc1ccc(OC(C)C)cc1 (centres undefined)	-28.7%
Cn1cccc1C(=O)N1CCCCCCNC(=O)CC1	18.3%
SMILES	Pf Dd2 growth
O=C1NCCCCCCN(Cc2ccncc2)[C@@H]2CN(S(=O)(=O)c3ccccc3)CC[C@H]12	10µM*
Cc1ccc(-c2ncc(C(=O)Nc3cc(F)cc(F)c3)c(-c3ccncc3)n2)cc1	-28.4%
C#CCNC(=O)C[C@@H]1O[C@H](CNC(=O)c2ccc(C)cc2)[C@@H](O)[C@H]1O	9.9%[44.1 µM]
CC1=C[C@@H](CNC(=O)COc2ccccc2)[C@H](C(C)C)C[C@H]1CC(=O)NCCN1CCOCC1	i
CCCCn1cc(S(=O)(=O)c2ccc(C)c(C)c2)c(=O)c2cc(F)c(N(CC)CC)cc21	12.6µM*
O=c1cc(CN2CCCCC2c2ccccn2)[nH]c2ccc(F)cc12 (centres undefined)	-9.8%
CCOc1cccc(CN2CCC(C)(c3noc(C4CCOCC4)n3)CC2)c1	-12.4%
CCC(C)NC(=O)N1CC(n2cc(C(=O)NCc3ccncc3)nn2)C1 (centres undefined)	16.0%
COc1ccc2nc(C[C@@H]3C[C@@H](C(C)C)[C@H](CNC(=O)CCC(=O)O)C=C3C)[nH]c2c1	-22.7%[44.1 µM]
Cc1nc2c(c(-c3ccc(Cl)cc3)n1)CN([S+](=O)([O-])c1c(C)noc1C)CC2	i
c1ccc2c(c1)CCN2c1nccnc1OC1CCNC1 (centres undefined)	7.94µM*
Clc1ccc(-c2nc(C3CC3)nc3c2CCN(Cc2ccccc2)CC3)cc1	i
O=C(Nc1cccc(-c2ccc(N3CCOCC3)nn2)c1)Nc1ccc2c(c1)CCC2	i
COC(=O)c1cccc(-c2nccn2CC(O)c2ccccc2)c1 (centres undefined)	-21.4%
O=C(NCCc1ccccn1)c1cccnc1OC1CCNCC1	-11.2%
Cc1cc(NC(=O)CSc2nc3c([nH]c4ccccc43)c(=O)n2-c2ccc(Cl)cc2)no1	-2.7%
O=C(C1CCN(C(=O)N2CC3CC(C2)[C@H]2CCCC(=O)N2C3)CC1)N1CCN(C2CCCCC2)CC1 (some centres undefined)	i
CCc1ccccc1NC(=O)C1c2ccccc2C(=O)N(CCOC)C12CCCC2 (centres undefined)	i
O=C(c1ccccc1)N1CCc2c(n(Cc3ccccc3)n(-c3ccccc3)c2=O)C1	-1.1%[44.1 µM]
CN(C(=O)C1CC1)C1CCc2ccccc21 (centres undefined)	-11.9%[44.1 µM]
COc1ccc(N2CC(C(=O)N(C)C)NC2=O)cc1 (centres undefined)	-0.8%[44.1 µM]
Cc1ccccc1C(=O)N1CCC2(C1)C(=O)N(CCc1ccccc1)c1ccccc12 (centres undefined)	-13.2%
CCCCn1c(NCc2ccc(OC)cc2O)nc2ccccc21	7.94µM*
O=C(C1=NO[C@@H]2CN(Cc3ccc(F)cc3)C[C@H]12)N1CCN(c2ccccn2)CC1	-7.5%[44.1 µM]
COc1ccc(NC(=O)c2cc(S(=O)(=O)N3CCCC3)ccc2OC)cc1	6.6%
SMILES	Pf Dd2 growth
COc1cc(F)cc(-c2cnc3[nH]cc(CC(=O)NCc4cccnc4)c3c2)c1	i
O=S(=O)(c1ccc(F)cc1F)N1CCCC(Cn2c(C3CC3)nc3cccnc32)C1 (centres undefined)	i
c1cncc(-c2nc3c(c(NCc4ccccc4-n4ccnc4)n2)CNC3)c1	i
COC(=O)[C@H](Cc1ccc(OC)cc1)NC(=O)[C@H]1CN(C(=O)c2ccc(N(C)C)cc2)CCN1C(=O)C1CCCCC1	0.398µM*
COC(=O)[C@@H]1Cc2c([nH]c3ccccc23)[C@H]2C[C@@H](NCCNC(C)=O)C[C@@H](c3ccccc3)N21	-14.4%
CC(=O)N1CCC2(CC1)CN(C(=O)C1CCN(C)CC1)Cc1ccccc1O2	1.5%
CCOc1ccc(NC(=O)N(Cc2cn(CC)c3ccccc23)C2CCCCCC2)cc1	10µM*
O=C(NCCc1csc(-c2cccnc2)n1)C1CC2(CCNCC2)CN1 (centres undefined)	-2.9%
O=C(c1cc2ccc3cccnc3c2[nH]1)N1CCN(c2ccc(Cl)cc2)CC1	-21.5%
N#Cc1ccc(CN2CCC3(CC2)CC(c2cccnc2)=NO3)cc1	i
Cc1nnc(N2CCCC(C(=O)NCc3ccccc3)C2)c2nn(-c3ccccc3)c(C)c12 (centres undefined)	28.8%
Cc1noc(C)c1-c1cnc2[nH]cc(CC(=O)N3CCN(C)CC3)c2c1	32.4%[44.1 µM]
CCCCNc1ncc(C(=O)O)c(CC)n1	-6.3%
Cc1cccc(NC(=O)CSc2nc(-c3ccccc3Cl)nc3c2Cc2c(CO)cnc(C)c2O3)c1C	-1.4%
CC(=O)NC[C@@H]1C=C(C)[C@H](CC(=O)NCc2cccnc2)C[C@H]1C(C)C	40.2%[44.1 µM]
COc1ccccc1OCC(=O)NCC(c1ccc(Cl)cc1)N1CCOCC1 (centres undefined)	-19.7%
COc1ccc(CN2CCC3(CC2)CC(C)=NO3)cc1	-18.2%[44.1 µM]
CC(C)C12CN3CC(C(C)C)(CN(C1)C3c1ccccn1)C2=O (centres undefined)	8.91µM*
Cc1ccc(N2Cc3c(NCCO)ncnc3N(C)CC2=O)cc1	-0.4%[44.1 µM]
N#Cc1ccc(C(=O)NC2CCN(c3cc(-c4ccc(Cl)cc4)[nH]n3)C2)cc1 (centres undefined)	7.94µM*
Cc1ccc([S+](=O)([O-])N2CCCC(c3nn(-c4ccc(Cl)cc4)c(=O)[nH]3)C2)cc1 (centres undefined)	-21.1%
O=C1CO[C@H]2CN(Cc3c[nH]c4ccccc34)C[C@H]2N1	-21.0%[44.1 µM]
Cc1noc(-c2cn(C3CCN(C(=O)c4cccc(N(C)C)c4)CC3)nn2)n1	-15.1%
COc1cc(NC(=O)c2nn(C)c3c2CS(=O)(=O)c2ccccc2-3)cc(OC)c1	-20.6%
